The OligoGym collection

biological target: SRC; experiment: pooled miR-30 sensor sort-seq; sequence = guide strand; conditions: shRNA
Note: reference of the scale not given here.

| Sequence | sensor-assay potency score (higher = more potent) |
| --- | --- |
| TCATTGTCTTCAATGAGCCGAG | -0.463 |
| TGAAGGACAGGTCTGTCTCCGT | -0.405 |
| TCCGACTTGATGGTGAAGCGGC | -0.784 |
| TTTCGTGGTCTCACTTTCTCGC | 0.127 |
| TTGAAGGACAGGTCTGTCTCCG | 0.367 |
| TGTGTTGTTGACAATCTGGAGC | -0.666 |
| TCGTGGTCTCACTTTCTCGCAC | -0.731 |

biological target: SREBF2; experiment: as above; conditions: shRNA

| Sequence | sensor-assay potency score (higher = more potent) |
| --- | --- |
| TTTATGATTGACCTGCTGCAAG | -1.02 |
| TTTGATGTAATCAATGGCCTTC | 0.209 |
| TTGATTACTGACAAATTGCAGC | -0.488 |
| TCGAATGACAGGACACTGCGGC | -0.313 |
| TTCACAGCTCTCTTCTTCCTGG | 0.117 |
| TTAACAATCATCTGCTGGCAGT | -1.13 |
| TTAGCTTCGTCTTCAAAGCCTG | -0.243 |
| TCATGCAGGAACACCTTGCGGT | 0.123 |
| TAGCTTCGTCTTCAAAGCCTGC | -1.4 |
| ATTACTGACAAATTGCAGCATC | -0.795 |
| TAAAATGAGAGCGCACAGCTGC | -0.945 |
